Experimental data as given in PubChem BioAssay AID2766 (Sanford-Burnham Center for Chemical Genomics, 2010).
The list shows a part of the results. Activity calls are given as the source filed them. Cut-off read from the data, not from the text of the source: active = inhibition above about 50%; inactive = the rest.

These molecules were tested against Apelin receptor (Homo sapiens) (UniProt P35414) (assay: APJ antagonists blocking beta-arrestin recruitment, confirmation, cell-based, luminescence, single concentration, uHTS hits (AID 2766)). Settings: antagonist mode, at 20 µM, active compounds read high.
Apelin receptor (Homo sapiens), sequence (P35414 whole entry, looked up): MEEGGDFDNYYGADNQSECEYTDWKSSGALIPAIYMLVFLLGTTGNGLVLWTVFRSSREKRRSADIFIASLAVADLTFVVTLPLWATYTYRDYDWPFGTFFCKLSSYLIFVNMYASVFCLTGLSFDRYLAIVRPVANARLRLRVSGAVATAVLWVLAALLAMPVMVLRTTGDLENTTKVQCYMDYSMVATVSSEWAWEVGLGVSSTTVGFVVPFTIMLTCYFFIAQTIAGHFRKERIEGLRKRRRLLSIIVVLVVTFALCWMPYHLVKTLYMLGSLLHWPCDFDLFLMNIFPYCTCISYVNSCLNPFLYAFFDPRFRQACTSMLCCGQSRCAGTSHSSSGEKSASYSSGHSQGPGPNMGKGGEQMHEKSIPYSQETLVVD
For `CC(CN1CCOCC1)OC(=O)c1ccc(C(C)(C)C)cc1` (centres undefined), the inhibition was 26.5% (inactive).
With `CN(C)S(=O)(=O)c1cccc(NC(=S)N/N=C/C(=O)c2ccccc2)c1` the inhibition was 52.4% (active).
`CC(C)OC(=O)CN1C(=O)C(=O)c2ccccc21` was tested, and the inhibition was 158% (active).
With `O=C1Nc2ccc(Br)cc2/C1=N/N=C/C1=C(N2CCOCC2)C(=C\c2ccccc2)/CC1` the inhibition was 75.1% (active).
For `CC1CC2=C(CC1/C=N/NC(N)=S)C(C)(C)CCC2` (centres undefined), the inhibition was 103% (active).
In the case of `Cc1cccc(-n2c(O)c(C=Nc3ccccc3N)c(=O)[nH]c2=O)c1`, the inhibition is reported as 8.93% (inactive).
In the case of `COc1ccc(NC(=O)/C(Cl)=C(/Cl)S(=O)Cc2ccc(C)cc2)cn1` (centres undefined), the inhibition is reported as 106% (active).
With `O=C(CCl)NNc1cccc(Cl)n1` the inhibition was 145% (active).
With `O=C(CCc1nc2ccccc2c(=O)[nH]1)OCC(=O)c1cccc(Cl)c1` the inhibition was 37.2% (inactive).
`CC(=O)C1=C(O)C(=O)N(c2ccc(S(N)(=O)=O)cc2)C1c1ccccc1F` (centres undefined) was tested, and the inhibition was 43.9% (inactive).
In the case of `O=[N+]([O-])c1cc(Cl)cc(/C=N/NC(=S)Nc2cc(S(=O)(=O)N3CCOCC3)ccc2Cl)c1O`, the inhibition is reported as 62.4% (active).
In the case of `COc1cccc2sc(Nc3nc(C)c(C(C)=O)s3)nc12`, the inhibition is reported as 94% (active).
In the case of `O=c1ccc2c(-c3ccccc3S(=O)(=O)O)c3ccc(O)c(O)c3oc-2c1O`, the inhibition is reported as 69.9% (active).
With `CCc1ccc2c(c1)C1(NN=C(c3ccccc3)S1)C(=O)N2` (centres undefined) the inhibition was 42.9% (inactive).
For `Cc1cc(/C=N/Nc2ccc([N+](=O)[O-])cn2)c(C)n1-c1cccc(C(=O)O)c1`, the inhibition was 75.3% (active).
With `COc1ccc(CS(=O)/C(Cl)=C(/Cl)C(=O)Nc2ccc(OC)nc2)cc1` (centres undefined) the inhibition was 100% (active).
For `COc1cc(/C=C2/SC(=S)N(Cc3ccccc3)C2=O)cc(OC)c1O`, the inhibition was 94.7% (active).
In the case of `Cc1cccc2cc3c(N)c(C(=O)N4CCCc5ccccc54)sc3nc12`, the inhibition is reported as 47.9% (inactive).
`S=C(NNC(=S)NC1CC2CCC1C2)NC1CC2C=CC1C2` (centres undefined) was tested, and the inhibition was 49.1% (inactive).
With `COC(=O)c1ccc(NCC(=O)c2ccccc2)cc1` the inhibition was 63.5% (active).
For `O=C1Nc2ccc([N+](=O)[O-])cc2C1=Nc1cccc(CO)c1`, the inhibition was 72.5% (active).
For `Cc1csc(NC(=S)Nc2cccc(Cl)c2)n1`, the inhibition was 55.8% (active).
With `CSCCC(NC(=O)COc1ccccc1)C(=O)OCC(=O)c1cc2ccccc2o1` (centres undefined) the inhibition was 87.8% (active).
In the case of `CN1/C(=c2/s/c(=C3/C(=O)N(c4ccccc4)NC3=Nc3ccccc3)n(C)c2=O)C(C)(C)c2ccccc21`, the inhibition is reported as 55.3% (active).
For `CC(=O)Nc1ccc(NC(=O)c2sc3nc4c(c(-c5ccc(C)cc5)c3c2N)CCC4)cc1`, the inhibition was 5.53% (inactive).
With `CC(=O)/C(=N\Nc1ccc(Cl)cc1Cl)Sc1cccc2cccnc12` the inhibition was 78% (active).
`O=[N+]([O-])c1ccccc1S(=O)(=O)Nc1cccc2cccnc12` was tested, and the inhibition was 4.57% (inactive).
In the case of `O=C(CSc1cccc2cccnc12)N/N=C/c1cccnc1`, the inhibition is reported as 43.5% (inactive).
With `COc1cc(NS(=O)(=O)c2ccc3ccccc3c2)c2ncccc2c1` the inhibition was -7.35% (inactive).
With `COc1cc(/C=N\NC(=O)CNC(=O)c2cccc([N+](=O)[O-])c2)ccc1O` the inhibition was 2.71% (inactive).
In the case of `O=[N+]([O-])c1c(NCCO)cc(Sc2nc3ccccc3s2)c2nonc12`, the inhibition is reported as 105% (active).
In the case of `COc1cc(/C=C(\C#N)c2nc3c(s2)CC(C)CC3)ccc1O` (centres undefined), the inhibition is reported as 44.7% (inactive).
In the case of `Oc1ccc(N=Nc2nccs2)c(O)c1`, the inhibition is reported as 79.8% (active).
In the case of `CCOC(=O)c1cnc(Nc2nc3ccccc3o2)nc1CSC(=S)N1CCCCC1`, the inhibition is reported as -22.6% (inactive).
